Efflux pump mplx: inhibitors of Candida efflux pumps in yeast, primary screen, S. cerevisiae, Nile Red, multiplex. 0.44% of 330,000 active. S. cerevisiae Candida pump triplex. inhibition, % at 10 µM;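 active = plate passing quality check with inhibition over a set limit, or well fluorescence over plate mean plus 4 SD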;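 note: Nile Red retained in pooled yeast measured as flow cytometry median fluorescence; 0% = buffer negative control and 100% = Enniatin B positive control; higher means more Nile Red kept so more efflux inhibition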
Cl transport mod: KCC2 cotransporter modulators, thallium flux, primary screen, cell-based, HEK293 KCC2, FluoZin-2 fluorescence, MLSMR. B-score of Tl+ flux slope (higher = more flux/activation; lower = inhibition) at 10 µM. Solute carrier family 12 member 5 (Homo sapiens), Q9H2X9. 2.2% of 190,000 active. AID 1456, 2008. KCC2 cells, thallium flux FluoZin-2 fluorescence;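 active = thallium flux slope and its plate-corrected score both differing from the plate sample mean at a set confidence after two filtering rounds, in either direction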;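 note: slope of fluorescence scaled to starting intensity during 10 to 20 s after thallium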
Target sequence (Q9H2X9 whole entry, looked up): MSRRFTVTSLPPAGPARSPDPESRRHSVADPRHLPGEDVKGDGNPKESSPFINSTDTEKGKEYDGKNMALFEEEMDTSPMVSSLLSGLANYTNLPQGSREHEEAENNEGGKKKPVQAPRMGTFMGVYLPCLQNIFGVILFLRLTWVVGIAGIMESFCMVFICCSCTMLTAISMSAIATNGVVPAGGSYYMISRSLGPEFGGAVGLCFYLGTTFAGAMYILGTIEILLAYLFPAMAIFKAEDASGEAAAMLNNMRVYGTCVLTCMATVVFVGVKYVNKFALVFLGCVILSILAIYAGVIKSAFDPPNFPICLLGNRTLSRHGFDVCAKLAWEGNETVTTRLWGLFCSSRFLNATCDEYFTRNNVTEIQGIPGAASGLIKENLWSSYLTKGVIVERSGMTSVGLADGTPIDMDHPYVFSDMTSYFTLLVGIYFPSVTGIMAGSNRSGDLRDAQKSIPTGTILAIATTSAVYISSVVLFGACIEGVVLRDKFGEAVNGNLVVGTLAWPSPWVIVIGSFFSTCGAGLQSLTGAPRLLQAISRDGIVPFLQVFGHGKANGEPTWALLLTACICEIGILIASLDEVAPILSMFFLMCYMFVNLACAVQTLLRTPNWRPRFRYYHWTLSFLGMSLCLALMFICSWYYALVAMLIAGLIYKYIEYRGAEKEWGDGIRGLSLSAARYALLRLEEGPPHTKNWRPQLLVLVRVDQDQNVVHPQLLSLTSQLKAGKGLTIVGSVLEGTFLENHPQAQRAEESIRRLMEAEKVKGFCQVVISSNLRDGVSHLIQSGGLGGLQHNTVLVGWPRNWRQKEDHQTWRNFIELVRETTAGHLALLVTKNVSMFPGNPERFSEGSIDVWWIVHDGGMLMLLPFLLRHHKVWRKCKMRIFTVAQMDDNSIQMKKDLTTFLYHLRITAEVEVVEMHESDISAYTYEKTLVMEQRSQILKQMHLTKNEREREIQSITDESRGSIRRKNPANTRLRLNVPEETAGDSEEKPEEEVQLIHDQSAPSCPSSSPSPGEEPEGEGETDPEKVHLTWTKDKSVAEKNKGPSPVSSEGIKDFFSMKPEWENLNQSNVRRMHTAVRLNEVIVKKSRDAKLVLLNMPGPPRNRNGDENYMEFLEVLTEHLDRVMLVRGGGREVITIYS
Calb FLC: C. albicans growth inhibition with fluconazole, primary screen, CaCi-2 strain, Alamar Blue fluorescence; C. albicans CaCi-2 (fluconazole-resistant clinical isolate) + fluconazole, 48 h; growth inhibition, % (test concentration not listed); 0.57% of 300,000 active;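 active = growth inhibition above about 58% in most replicates, limit read from the data, passing the limit was not always enough; inconclusive = exactly half the replicates above a set limit; inactive = most replicates below a set limit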;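 note: all wells also contain fluconazole at 8 µg/ml as a sub-toxic cotreatment; 0% = median of DMSO wells and 100% = median of geldanamycin control wells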
H9c2 protect: cardioprotection against H2O2-induced cell death, primary screen, uHTS, H9c2 cells, ATPLite luminescence; H9c2 cardiomyocytes, H2O2 injury protection, 2 h; protection from H2O2 cell death, % at 20 µM; 0.63% of 360,000 active;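 active = compounds giving at least 50% protection of heart cells from peroxide-induced death in the single-dose screen, raw or plate-pattern-corrected value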;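 note: 0% = DMSO wells with peroxide and 100% = DMSO wells without peroxide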
PHOSPHO1 block: PubChem AID 1565. recombinant PHOSPHO1, absorbance phosphatase assay. inhibition, % at 13.3 µM. 1.1% of 290,000 active; in the data active = inhibition above about 60%
Cmpd fluor yeast: compound fluorescence in yeast efflux pump counter-screen | S. cerevisiae AD/pABC3, flow cytometry | fluorescence ratio to DMSO, % at 10 µM | shares compounds with Efflux pump mplx | 4% of 1,700 active;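 active = fluorescence ratio to DMSO above its plate's cutoff, the plate mean ratio plus 5 SD, cut at about 210% in these data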;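 note: unstained yeast with no Nile Red so the signal is compound autofluorescence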
Mdr1 pump inh: inhibitors of Candida albicans Mdr1 efflux, confirmation, flow cytometry, singleplex, Cherry Pick1 set; 1% of 1,700 active; inhibition, % at 10 µM; shares compounds with Efflux pump mplx; S. cerevisiae AD/CaMDR1, Nile Red efflux; in the data active = inhibition above about 26%;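 note: 0% = DMSO vehicle and 100% = reference inhibitor; higher means more Nile Red retained so more efflux inhibition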
CaCdr2 efflux inh: inhibitors of Candida albicans Cdr2 efflux pump, confirmation, S. cerevisiae AD/CaCDR2, flow cytometry, cherry pick 1, singleplex | shares compounds with Efflux pump mplx | Nile Red retention | Nile Red retention ratio vs DMSO, % at 10 µM | 4% of 1,700 active | AID 588520, 2011; in the data active = Nile Red retention ratio vs DMSO above about 190%;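 note: higher ratio means more blocking of Cdr2 efflux of the dye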
CaCdr1 efflux inh: inhibitors of Candida albicans Cdr1 efflux pump, confirmation, S. cerevisiae AD/CaCDR1, flow cytometry, cherry pick 1, singleplex; shares compounds with Efflux pump mplx; Nile Red efflux; inhibition, % at 10 µM; 1% of 1,700 active; AID 588522, 2011;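 active = inhibition above the screen-wide mean plus twice its standard deviation, cut at about 32% in these data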
Numbers without * were called inactive; i = inactive; ? = inconclusive; . = no result given; + = active, no number. A selection: hits, their analogues and other compounds. The true share with any hit is near 3.3%.

SMILES | Efflux pump mplx | Cl transport mod | Calb FLC | H9c2 protect | PHOSPHO1 block | Cmpd fluor yeast | Mdr1 pump inh | CaCdr2 efflux inh | CaCdr1 efflux inh
Cc1cccc(NC(=O)CSc2nc(C)c(Cc3ccccc3)c(=O)[nH]2)c1C | 2.1* | -0.482 | -15.0 | . | -3.9 | 97.6 | -0.4 | 100.7 | 0.2
CC(C)(C)C(=O)CSc1nc2c(c(-c3cccs3)c1C#N)CCC2 | 0.5* | -0.261 | 9.4 | -16.3 | -11.7 | 104.7 | 0.1 | 110.2 | 0.0
CCOC(=O)c1ccccc1NC(=O)c1cn(-c2ccc(OC)cc2)c(=O)c2ccccc12 | 15.2* | -0.347 | -5.8 | 18.4 | -4.6 | 93.7 | 0.1 | 101.5 | 0.0
CCOC(=O)c1oc2c(c1C)C(=O)CCC2 | 6.7* | 0.0841 | -16.3 | 1.3 | -2.5 | 97.0 | -0.3 | 84.5 | -0.3
O=C(O)c1ccc(N2C(=O)/C(=C/C=C/c3ccccc3)SC2=S)cc1 | 0.0 | -0.0979 | 27.2 | -0.7 | 29.5 | . | . | . | .
Cc1cccc(NC(=O)Nc2c(C)n(C)n(-c3ccccc3)c2=O)c1C | -0.1 | . | 2.2 | 9.0 | 46.6 | . | . | . | .
C[C@H]1O[C@@H](O[C@H]2CC[C@@]3(C)C(CC[C@]4(C)C3C=CC3=C5CC(C)(C)CC[C@]5(CO)[C@H](O)C[C@]34C)[C@]2(C)CO)[C@H](O)[C@@H](O[C@@H]2O[C@H](CO)[C@@H](O)[C@H](O)[C@H]2O)[C@H]1O (some centres undefined) | 1.7* | . | . | 3.8 | . | 109.5 | 0.0 | 112.2 | -0.1
CC(NCC(O)COCCC12CC3CC(CC(C3)C1)C2)c1ccccc1 (centres undefined) | 0.0 | 1.01 | 19.1 | -24.0 | 37.8 | . | . | . | .
CCC(C)(C)NC(=O)C(c1ccc(OC)cc1)N(Cc1ccco1)C(=O)CCC(=O)Nc1cc(C)on1 (centres undefined) | 0.1 | -0.454 | 0.7 | -0.6 | -0.9 | . | . | . | .
O=C(c1ccc(COc2ccccc2Br)cc1)N1CCCCC1 | 0.1 | -1.42 | -14.1 | -12.3 | 0.2 | . | . | . | .
CCCS(=O)(=O)NC(=O)C1(C)CCN(C(=O)c2ccco2)C1 (centres undefined) | . | . | . | -0.1 | . | . | . | . | .
CCN(c1ccccc1)S(=O)(=O)c1ccc(OC)c(NC(=O)C2=NN(c3ccccc3)C(=O)CC2)c1 | . | . | . | 3.3 | . | . | . | . | .
CCN(CC)C(=O)C1=C(C)N(CCCN2CCCC2=O)C(=O)C(CC(=O)NCc2cccc3ccccc23)C1 (centres undefined) | . | . | . | -5.5 | . | . | . | . | .
Cc1ccc(NC(=O)COc2ccc(N(C)S(=O)(=O)c3ccc(F)cc3)cc2)cc1 | 0.8* | . | . | -14.5 | . | 86.5 | 0.1 | 103.8 | -0.4
COc1ccc(C2=NN(C(=O)COC(=O)c3ccc(NC(=O)CC#N)cc3)C(c3ccco3)C2)cc1 (centres undefined) | 0.1 | . | . | -4.9 | . | . | . | . | .
Brc1ccccc1C1=Nn2c(nnc2-c2ccco2)SC1 | 0.0 | -0.945 | -3.2 | 4.4 | 31.6 | . | . | . | .
O=C(COC(=O)c1ccc(Cl)nc1)Nc1c(Cl)cccc1C(F)(F)F | 0.5* | . | . | -0.6 | . | 91.9 | -0.3 | 89.0 | -0.1
CCN(CC)C1=CC2=CC(=C(C#N)C#N)CCC2CC1 (centres undefined) | 3.4* | i | . | 5.9 | 0.3 | 155.1 | 1.2 | 224.8* | 0.7
Cc1cc(N/N=C/c2ccccc2[N+](=O)[O-])nc(-n2nc(C)cc2C)n1 | 0.8* | . | -3.0 | 10.8 | -0.8 | 96.6 | -0.8 | 92.0 | 0.0
Cc1ccc(N2C(=O)N(CC(=O)Nc3ccccc3C(F)(F)F)C(=O)C2C)cc1 (centres undefined) | -0.1 | . | . | 6.3 | . | . | . | . | .
CCCSc1nnc(CSc2nc3ccccc3s2)n1-c1ccccc1 | 0.1 | -2.38 | -9.5 | -20.5 | -0.1 | . | . | . | .
CCOc1ccc(-c2cc(C(=O)N3CCN(C)CC3)c3ccccc3n2)cc1 | 0.0 | 1.62 | -9.3 | -14.2 | -48.4 | 99.0 | -0.2 | 105.1 | -0.1
O=C(Nc1sc2c(c1C(=O)O)CCC2)c1ccccc1Cl | 0.5* | . | 36.3 | 1.4 | 23.5 | 100.3 | -0.1 | 107.2 | 0.0
CCC1=NN(C(=O)C(=O)Nc2ccccc2OC)C(O)(C(F)(F)F)C1 (centres undefined) | 0.1 | 1.42 | -19.9 | -6.0 | -90.2 | . | . | . | .
CN(C)N1C(N)=C(C#N)C(c2ccc3c(c2)OCO3)C2=C1CCCC2=O (centres undefined) | 2.3* | . | 6.1 | -2.2 | 18.5 | 99.7 | -0.2 | 92.2 | 0.0
SMILES | Efflux pump mplx | Cl transport mod | Calb FLC | H9c2 protect | PHOSPHO1 block | Cmpd fluor yeast | Mdr1 pump inh | CaCdr2 efflux inh | CaCdr1 efflux inh
CCCn1c(C(C)Nc2nc(C)cs2)nc2cc(Cl)c(Cl)cc21 (centres undefined) | 0.0 | . | 14.5 | 3.8 | -1.7 | . | . | . | .
COc1ccc(S(=O)(=O)N2CCOC2CNC(=O)C(=O)NCc2ccc(F)cc2)cc1OC (centres undefined) | 0.1 | . | 4.7 | -3.1 | 35.2 | 108.3 | -0.3 | 93.0 | -0.3
N=c1c(C(=O)NCc2ccc3c(c2)OCO3)cc2c(=O)n3ccccc3nc2n1Cc1cccnc1 | -0.2 | -0.601 | -31.0 | 30.7 | -4.6 | . | . | . | .
O=C(CN1CCN(C(=O)N2CCOCC2)CC1)Nc1ccc(Br)cc1 | 17.1* | 1.54 | -6.5 | -1.2 | 21.3 | 98.3 | -0.1 | 103.0 | -0.1
O=c1oc2ccccc2c2c1C(c1ccc(Cl)cc1)Nc1ccc3ccccc3c1-2 (centres undefined) | 1.0* | 0.233 | -1.9 | 28.3 | 6.7 | 103.4 | -0.2 | 114.4 | 0.5
Cc1ccc(C2=NN(CC(=O)NCc3ccccn3)C(=O)CC2)cc1 | 7.6* | -0.345 | 5.3 | 3.8 | 11.6 | 91.8 | -0.4 | 91.4 | -0.1
CCC1Nc2ncnc(N3CCN(c4ccccn4)CC3)c2N(Cc2ccc(Br)cc2)C1=O (centres undefined) | 0.1 | . | . | 10.2 | . | 112.2 | 0.3 | 120.8 | 0.1
CCCNC(=O)c1cc(C2CCCN(S(=O)(=O)c3cccc4cccnc34)C2)on1 (centres undefined) | . | . | . | 4.2 | . | . | . | . | .
CCCCCCCCCC(=O)N/N=C(\C)c1cccnc1 | 1.6* | -0.0473 | -22.1 | -20.8 | -35.3 | 87.6 | 0.0 | 103.8 | -0.1
CCn1ncc(Br)c1C(=O)Nc1sc2c(c1C(=O)OC)CCC2 | 0.4 | 1.77 | -3.6 | -9.7 | . | 97.6 | -0.1 | 111.6 | -0.1
NS(=O)(=O)c1ccc(NC(=S)N2CCC(O)CC2)cc1 | -0.1 | 0.859 | 2.9 | 3.4 | 0.6 | . | . | . | .
CCCCN(C(=O)c1ccco1)C1CCS(=O)(=O)C1 (centres undefined) | 0.2 | . | 0.5 | -1.3 | . | . | . | . | .
Cc1ccc2nc(-c3ccc(NC(=O)CCS(=O)(=O)c4ccccc4)cc3)sc2c1 | 0.5* | 0.617 | 18.8 | -8.9 | -20.6 | 112.4 | -0.1 | 114.4 | -0.1
C[C@H](CO)N1C[C@H](C)[C@@H](CN(C)Cc2ccc3c(c2)OCCN3C)OCc2cnnn2CCCC1=O | . | . | . | -1.8 | . | . | . | . | .
COc1cccc(C(=O)NC2CC(C)(C)Cc3c2cnn3-c2cccc(F)c2)c1OC (centres undefined) | -0.1 | . | -8.8 | -12.7 | 46.5 | 106.7 | -0.2 | 106.3 | 0.0
CCOc1ccc(OCCC(=O)NNC(=O)c2cc(OC)c(OC)c(OC)c2)cc1 | -0.1 | . | -6.5 | -3.5 | . | . | . | . | .
